Screening data (PubChem)
PAFAH2 inh: PAFAH2 (human) inhibition | recombinant PAFAH2, FP-rhodamine activity probe, fluorescence polarization | inhibition, % at 3.39 µM | hit rate 0.99% among 340,000 | AID 492956;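 active = inhibition above the mean over all tested compounds plus 3 SD, cut at about 30% in these data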;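 also: inhibitors block probe labeling of enzyme so polarization drops; 0% = enzyme with DMSO and 100% = wells lacking PAFAH2 protein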
ZTA counter: counter-screen for EBNA-1 inhibitors: inhibitors of Epstein-Barr virus ZTA. P03206. ZTA-DNA binding, fluorescence polarization. inhibition, % at 11 µM. hit rate 0.15% among 320,000; in the data active = inhibition above about 33%
Target sequence (P03206 whole entry, looked up): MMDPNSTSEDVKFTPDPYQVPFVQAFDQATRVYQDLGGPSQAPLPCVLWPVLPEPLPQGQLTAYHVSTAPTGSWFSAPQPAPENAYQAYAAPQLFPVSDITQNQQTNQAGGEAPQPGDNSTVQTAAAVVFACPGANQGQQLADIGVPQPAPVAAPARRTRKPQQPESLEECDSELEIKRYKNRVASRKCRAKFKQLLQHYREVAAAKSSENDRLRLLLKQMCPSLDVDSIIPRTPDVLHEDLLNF
rCAG binder: binds r(CAG) RNA repeats. inhibition, % at 3 µM. hit rate 1.3% among 370,000. r(CAG) RNA repeat, TO-PRO-1 dye displacement fluorescence;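 active = inhibition above the plate cutoff, the mean of all test compounds on that plate plus 3 SD, cut at about 35% in these data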;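 also: 0% = DMSO alone and 100% = 100 µM mitoxantrone as full dye displacement; higher means more dye released from RNA so lower well fluorescence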
PAFAH1B2 FP inh: blocks human PAF acetylhydrolase 1b catalytic subunit 2 | hit rate 1.2% among 340,000 | AID 492953 | inhibition, % at 3.39 µM | P68402 | recombinant PAFAH1B2, FP-rhodamine activity probe, fluorescence polarization;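 active = inhibition above the mean of all tested compounds plus 3 SD, cut at about 24% in these data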;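 also: 0% = enzyme with DMSO and 100% = wells lacking PAFAH1B2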
Target sequence (P68402 whole entry, looked up): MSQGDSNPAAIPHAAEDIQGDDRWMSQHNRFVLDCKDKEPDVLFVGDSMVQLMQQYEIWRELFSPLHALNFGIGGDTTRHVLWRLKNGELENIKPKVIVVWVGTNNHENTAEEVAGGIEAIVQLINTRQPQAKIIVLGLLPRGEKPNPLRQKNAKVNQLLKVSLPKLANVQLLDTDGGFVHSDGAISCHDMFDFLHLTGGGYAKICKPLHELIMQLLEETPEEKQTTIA
PAFAH1B3 FP inh: PAFAH1B3 (human) inhibition. recombinant PAFAH1B3, FP-rhodamine probe, fluorescence polarization. inhibition, % at 3.39 µM. hit rate 0.28% among 340,000. AID 492972;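 active = inhibition above the screen-wide average of all tested compounds plus 3 SD, cut at about 25% in these data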;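 also: 0% = enzyme with DMSO only and 100% = wells lacking PAFAH1B3 protein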
EBNA-1 inhibitor: blocks EBNA-1 binding to DNA. EBNA-1 DNA binding, fluorescence polarization. hit rate 0.34% among 300,000. inhibition, % at 14.8 µM; in the data active = inhibition above about 28%
Active calls of the source: *; x = not tested or not shown. Most compounds without a hit are left out; they make up all but 2.9% or so of the library.

SMILES | PAFAH2 inh | ZTA counter | rCAG binder | PAFAH1B2 FP inh | PAFAH1B3 FP inh | EBNA-1 inhibitor
NC(=O)C1CC(=O)N(c2ccc(OCc3ccc(Cl)cc3)cc2)C1 (stereo unspecified) | -6 | -4 | -5 | 28* | 4 | 0
Brc1ccc(-c2nn3c(-c4ccccc4)nnc3s2)o1 | x | x | 8 | x | x | x
NC(=O)CSc1nnc(NC(=O)C23CC4CC(CC(C4)C2)C3)s1 | 8 | -3 | x | 28* | 3 | 0
CN1C(=O)[C@@]2(C3=C(CCCC3=O)OC3=C2C(=O)OC2(CCCCC2)C3)c2ccccc21 | x | x | 2 | x | x | x
CC(C)NC(=O)C1(C)CN(S(C)(=O)=O)CC(=O)N1Cc1cccc(F)c1 (stereo unspecified) | x | x | 2 | x | x | x
Cc1ccc(NC(=O)Cc2nc(-c3c[nH]c(C(=O)N4CCCC4)c3)cs2)c(C)c1 | 55* | 13 | 12 | 3 | 9 | x
O=C(CCCCCN1C(=O)C2C3C=CC(C3)C2C1=O)N1CCN(c2ncccn2)CC1 (stereo unspecified) | x | x | 0 | x | x | x
Cc1cccnc1NC(=O)c1cccc(S(=O)(=O)N2CCCc3ccccc32)c1 | 1 | -5 | 1 | 29* | 2 | -8
Nc1nnc(SCC(=O)NCCOc2ccccc2)s1 | 3 | -3 | 4 | 4 | 6 | -5
CCOC(=O)NC(=O)COC(=O)c1ccc(O)cc1 | 29 | -9 | 0 | 6 | 10 | -3
CC(C)c1ccc(-c2nc(N3CCOCC3)[nH]c(=O)c2C#N)cc1 | 0 | 2 | 2 | 33* | 7 | 12
Nc1nc(=O)n(C2CCC(CO)O2)cc1F (stereo unspecified) | x | x | 2 | x | x | x
CC[C@@H](OP(=O)(O)[C@@H](C)N)C(=O)O | x | x | 1 | x | x | x
Cc1cc(SCC(=O)N/N=C/c2ccc(O)c(O)c2O)c(C)cc1Br | 2 | 3 | 55* | -6 | 13 | -2
Cc1ccc(NC(=O)CSc2nc(C)cc(=O)[nH]2)c(C)c1 | x | x | 1 | x | x | x
CCOc1ccccc1-c1c2cc(O)c(=O)cc-2oc2cc(O)c(O)cc12 | 127* | x | x | 112* | 119* | x
Cc1c(C(=O)OCCOc2ccc(Br)cc2)sc(=S)n1C | 3 | 8 | -1 | 28* | 3 | 6
Cc1ccccc1Cn1cc(COC(=O)N2CCOCC2)nn1 | x | x | 3 | x | x | x
CC(C)CNS(=O)(=O)/C=C/c1cc2c(cc1CNC(=O)OC(C)(C)C)OCO2 | x | x | 5 | x | x | x
O=c1cc(-c2ccc(O)c(O)c2)oc2cc(O[C@@H]3O[C@H](CO)[C@@H](O)[C@H](O)[C@H]3O)cc(O)c12 | 52* | x | x | 67* | 67* | x
O=C(NCCCN1CCOCC1)c1cccc(NS(=O)(=O)c2ccc(Br)cc2)c1 | 1 | 17 | 3 | 25* | 0 | x
NC(=O)NC(=O)COC(=O)c1cccc(S(=O)(=O)N2CCCCCC2)c1 | -1 | -6 | -2 | 27* | 2 | -7
C=CCN=C1NC(c2ccc(F)cc2)C(C(=O)OC)=C(C)N1Cc1ccccc1C(F)(F)F (stereo unspecified) | x | x | 3 | x | x | x
O=C(NCCC1=CCCCC1)c1ccc(Cl)c(S(=O)(=O)Nc2ccccc2)c1 | 11 | -4 | 6 | 28* | -8 | -10
COc1ccccc1NC(=O)c1ccc(NC(=O)COC(=O)C2CC2C)cc1 (stereo unspecified) | 43* | -16 | 0 | 1 | 3 | -6
SMILES | PAFAH2 inh | ZTA counter | rCAG binder | PAFAH1B2 FP inh | PAFAH1B3 FP inh | EBNA-1 inhibitor
O=C(NCCc1c[nH]c2ccccc12)OCc1cn(Cc2ccc(F)c(F)c2)nn1 | x | x | 2 | x | x | x
CCOC(=O)c1c(C)[nH]c(C(=O)OC(C)C(=O)NC2(C#N)CCCCC2)c1C (stereo unspecified) | x | x | 2 | x | x | x
CC(C)c1cc(=O)n2[nH]c(SCc3ccccc3Cl)nc2n1 | 56* | -2 | 11 | 9 | 8 | -13
COc1ccc(/C(O)=C/C(=O)C(=O)NNC(=O)C(O)(c2ccccc2)c2ccccc2)cc1 | 5 | -20 | 44* | 7 | 5 | -7
COc1ccc(Cl)c(-c2cc(C(=O)Nc3ccc(F)cc3)[nH]n2)c1 | x | x | 9 | x | x | x
CCOc1cccc(NC(=O)CSc2nncn2N)c1 | 0 | -26 | 3 | -10 | 7 | 0
C[C@H]1COc2cccc(N3CCSCC3)c2S(=O)(=O)N1C | x | x | 0 | x | x | x
COC(=O)C1CCCN(C(=O)C2CCN(S(=O)(=O)c3ccccc3[N+](=O)[O-])CC2)C1 (stereo unspecified) | x | x | 5 | x | x | x
CCN(CC)S(=O)(=O)c1cccc(C(=O)OCC(=O)NC(C)c2ccccc2)c1 (stereo unspecified) | 45* | -2 | -3 | 5 | 5 | -2
CCOC(=O)[C@@]12CCCC=C1N(CCc1ccc(Cl)cc1)C(=O)[C@H]2CC(=O)N1CCSCC1 | x | x | 8 | x | x | x
CCn1c(=O)c(-c2cc(=O)[nH][nH]2)c(O)c2ccccc21 | 5 | -10 | 6 | 5 | 6 | 0
Cc1ccc(NC(C)c2cc(Cl)ccc2O)cc1 (stereo unspecified) | -4 | 5 | 2 | 28* | 2 | -1
CC1CCN(S(=O)(=O)c2ccc(NC(=O)C3CC3)cc2)CC1 | -5 | 6 | 3 | 25* | 0 | 1
COc1cccc(C(C(=O)NCc2ccccc2)N2CCN(c3ccccc3F)CC2)c1OC (stereo unspecified) | x | x | -1 | x | x | x
O=C1CNC(c2ccccc2)C(c2ccccc2)N1 (stereo unspecified) | x | x | 2 | x | x | x
O=C1NC[C@@H](CCCCN2C[C@H](Cc3ccccc3)N(CC3CCCCC3)C(=O)C2=O)N(CCc2ccccc2)C1=O | x | x | 0 | x | x | x
COC(=O)C1=C(Nc2ccccc2NS(=O)(=O)c2ccc(C(F)(F)F)cc2Cl)CSC1 | 8 | 8 | 12 | 28* | 2 | 11
O=C(OCC(=O)N1CCOCC1)c1ccccc1SCC(=O)N1CCCC1 | 6 | -10 | -2 | 1 | 1 | -4
OC(c1ccccc1)(c1ccc(F)cc1)C(c1ccccc1)N1CCOCC1 (stereo unspecified) | -1 | 3 | x | 33* | 2 | -12
N#C/C(=C\c1ccc(OCc2ccc(Br)cc2)cc1)C(=O)Nc1cccc(C(=O)O)c1 | -31 | 3 | 2 | 24* | -7 | 14
O=[N+]([O-])c1ccc(O)c(C=Nc2ccc3c(c2)OCO3)c1 | 3 | -7 | 8 | 0 | 14 | -3
CC(C)CC(=NNC(=O)c1ccncc1)c1cc(Cl)ccc1O | -9 | x | 17 | 29* | 8 | x
O=C(Nc1ccc2oc(-c3ccncc3)nc2c1)c1ccccc1 | -1 | 10 | -3 | 2 | 1 | 9
O=S(=O)(c1ccccc1)c1cnn(-c2ccccc2)c1-c1ccc(F)cc1 | 2 | 16 | 1 | 28* | 6 | 13
c1ccc(CSc2nnc(Cc3ccccn3)o2)cc1 | 41* | -18 | -2 | 5 | -7 | 8
O=C(COC(=O)c1cccc(Br)c1)NC(=O)NC1CCCC1 | 1 | x | -6 | 2 | 8 | x
